Among the data in PubChem BioAssay AID602340 (Broad Institute, 2012) are rescue of ATP level values, retold here.

Among all 330,000 compounds or so, about 2,600 (0.79%) were called active. Only a selection was taken, and actives are over-represented in it overall. Unmarked numbers belong to inactive results.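 The calls were made as follows: active = mean ATP rescue above about 67%, or every replicate alone reaching that limit (limit read from the data, passing the limit was not always enough); inconclusive = no clear call, values can overlap the other calls; inactive = mean under the limit and some replicate under it.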

A short description of this test: suppressors of statin myotoxicity in C2C12 myotubes, primary screen, cell-based, single point, plate reader (AID 602340).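 Also: myotubes were challenged with 10 µM simvastatin during compound exposure.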 The note with it: C2C12 myotubes + simvastatin, ATP luminescence, 48 h; at 7.49 µM; active compounds read high.
`COc1ccc(C(=O)C2CN(C)CC2C(=O)c2ccc(OC)cc2)cc1` (stereo not given): the rescue of ATP level was 152% (active).

Consider `COc1ccccc1CN1CCN(C(=O)Cc2ccccc2)CC1`, for which the rescue of ATP level is -9.85%.

Take `COc1cccc(C(c2nnnn2-c2ccc3c(c2)OCCO3)N2CCC3(CC2)C(=O)NCN3c2ccccc2)c1OC` (stereo not given): the rescue of ATP level is -28%.

In the case of `O=C(O)[C@H]1[C@H](CO)[C@H]2Cn3c(ccc(-c4ccccc4)c3=O)[C@@H]1N2S(=O)(=O)c1ccccc1F`, the rescue of ATP level is 21.2%.

Take `COc1cccc(-c2ccc3n(c2=O)C[C@H]2[C@H](CO)[C@@H](C(=O)O)[C@@H]3N2C(=O)c2cnccn2)c1`: the rescue of ATP level is 13.9%.

As to `CCn1cc(CN2CCCC(C(=O)c3cccc(C(F)(F)F)c3)C2)cn1` (stereo not given), the rescue of ATP level is -1.69%.

Regarding `Cc1cc(OCc2cc(C(=O)O)oc2C)c2c3c(c(=O)oc2c1)CCCC3`, the rescue of ATP level is 23.5%.

For `CCN1CCN(C(=O)Cc2coc3cc(C)cc(C)c23)CC1`, the rescue of ATP level is 104% (active).

Turning to `Cc1ccc(C2CN(C)CC2C(=O)c2ccc(F)cc2)cc1` (stereo not given), the rescue of ATP level was -5.74%.

`COc1ccc(C(=O)CC2C(=O)N(C)C(=O)N(C)C2=O)cc1`: the rescue of ATP level is -12%.
